Assay [1] in a line: growth inhibition of DIPG glioma cells, dose response, cell-based, SU-DIPG-XVII, MIPE5.0, CellTiter-Glo, qHTS (AID 1347060).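 As to AC50: cells exposed to compound for 48 hours before viability readout.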 Conditions: SU-DIPG-XVII viability, CellTiter-Glo ATP luminescence.
A short description of assay [2]: growth inhibition of DIPG glioma cells, dose response, cell-based, SU-DIPG-XIII, MIPE5.0, CellTiter-Glo, qHTS (AID 1347064; cut-off not given, nearly all actives have AC50 up to about 23 µM;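 as to AC50: cells exposed to compound for 48 hours before the viability read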). As to conditions: SU-DIPG-XIII viability, CellTiter-Glo ATP luminescence.
Assay [3] is described as follows: viability loss in pontine glioma line – cell-based, SU-DIPG-XXV, MIPE5.0, CellTiter-Glo, qHTS, dose response (AID 1347065).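 Also: cells exposed to compound for 48 hours before ATP readout.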 Conditions: CellTiter-Glo ATP luminescence.
Assay [4] is described as follows: JHH-DIPG-1 glioma cell viability, MIPE5.0 library, CellTiter-Glo luminescence, qHTS (AID 1347067).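 Also: cells exposed to compound for 48 hours before readout.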 As to conditions: JHH-DIPG-1 glioma viability, CellTiter-Glo ATP luminescence.
The nature of assay [5]: SU-DIPG-XXV glioma cell viability, MIPE5.0 library, qHTS (AID 1347068; cut-off not given, nearly all actives have IC50 up to about 30 µM;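 as to IC50: cells exposed to compound for 48 hours before viability readout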).
A short description of assay [6]: sensitizers of A549 cells to miR-34 induction, primary screen, imaging, A549 dox-inducible miR-34, nuclei and caspase counts (AID 1347080;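 active = compounds whose cell count with miR-34 switched on is under 0.7 times the count with it off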). Conditions: A549 miR-34 inducible, Hoechst nuclei count, 48 h.
A short description of assay [7]: modifiers of HSF1 nuclear foci, imaging, Selleck Cancer Library (AID 1347162; in the data active = plate-normalised HSF1 focus index below about 0.46). Conditions: human cells, at 10 µM; SSMD: measured here: HSF1 foci SSMD mean; cell count: measured here: cell number; plate-normalised HSF1 focus index: stronger effect = lower value.
Assay [8] in a line: survival rescue of mitochondrial mutant cells in low glucose, primary screen, MELAS cybrids, Rieske KO mouse fibroblasts, CellTiter-Glo (AID 1508586;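 active = mean z-score across replicates of 1.96 or higher in either the MELAS or the Rieske mutant cell line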;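 also: z relative to plate mean and SD of compound and empty wells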).
Assay [9] can be described thus: ovarian cancer cell viability with rucaparib, profiling panel, oncology-focused library, rucaparib conditional (AID 1508598;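 active = normalized viability below 100% at a tested concentration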). Conditions: patient-derived ovarian cancer cells, CellTiter-Glo viability, 144 h, stronger effect = lower value.

Inconclusive results are not listed. Active and inactive are the calls of the source. Unless noted, the limit is not given here; nearly all actives have AC50 up to about 26 µM.

`C=CCN1C[C@H](C(=O)N(CCCN(C)C)C(=O)NCC)CC2c3cccc4[nH]cc(c34)C[C@H]21` (stereo partly specified): the outcome in assay [1], in [2], in assay [3], in [4] and in assay [5] was inactive.
Consider `CN1CC[C@@H](NC(=O)Nc2ccc(C#N)cc2)C[C@@H]1c1nc2ccccc2[nH]1`, for which the result in [1], in assay [2], in assay [3], in [4] and in [5] was inactive.
Consider `CN[C@@H](C)C(=O)N[C@H](C(=O)N1CCC[C@H]1C(=O)Nc1sc(-c2ncco2)nc1-c1ccccc1)C1CCCCC1`, for which the compound was classed as inactive in [1], in assay [2], in assay [3], in assay [4] and in assay [5].
`Nc1nc(Nc2ccc3c(c2)CC[C@@H](N2CCCC2)CC3)nn1-c1cc2c(nn1)-c1ccccc1CCC2`: the AC50 was 9.34 µM (active) in assay [1], 16.6 µM (active) in [2], 6.61 µM (active) in assay [3] and 20.9 µM (active) in assay [4]. For the same compound, the concentration for half-maximal inhibition (IC50) in [5] was 26.3 µM (active).
Regarding `O=C(NCC(=O)N1CCCC1)Nc1ccc2cnccc2c1`, the compound was classed as inactive in [1], in assay [2], in [3], in assay [4] and in assay [5].
For `O=C1NC(=O)C(c2cnc3ccccn23)=C1c1cn2c3c(cc(F)cc13)CN(C(=O)N1CCCCC1)CC2`, the AC50 in assay [1] is 1.86 µM (active); in assay [2], 16.6 µM (active); in assay [3], 18.6 µM (active); in assay [4] it was 20.9 µM (active). In addition, the IC50 in [5] is 20.9 µM (active).
On to `CCOc1ccc(-n2c([C@@H](C)N(Cc3cccnc3)C(=O)Cc3ccc(F)c(C(F)(F)F)c3)nc3ncccc3c2=O)cc1`, for which the compound was classed as inactive in [1], in assay [2], in assay [3], in assay [4] and in [5].
On to `CNS(=O)(=O)c1ccc2c(c1)/C(=C/c1[nH]c3c(c1CCCN1CCN(C)CC1)CCCC3)C(=O)N2`, for which the AC50 was 7.42 µM (active) in assay [1], 8.33 µM (active) in [2], 7.42 µM (active) in assay [3] and 10.5 µM (active) in assay [4]. In assay [5], the outcome was inactive.
As to `CC(C)(NS(=O)(=O)c1ccc2c(Cl)cnc(N=C(N)N)c2c1)C(=O)O`, the compound was called inactive in assay [1], in assay [2], in assay [3], in assay [4] and in assay [5].
For the compound `COC(=O)N1CC2(CC2)C[C@H](C(=O)NO)[C@H]1C(=O)N1CCN(c2ccccc2)CC1`, the call in assay [1], in assay [2], in [3], in assay [4] and in assay [5] was inactive.
Take `CCC(C)CNCC(=O)N1CCc2sccc2C1c1cccc(C)n1` (stereo unspecified): the result in [1], in [2], in assay [3], in [4] and in assay [5] was inactive.
Turning to `[2H]c1nc(C)nc([2H])c1-c1cc(NC[C@@H](C)c2cccc3c(C(=O)NC)ccnc23)ncn1`, the result in assay [1], in assay [2], in assay [3], in assay [4] and in [5] was inactive.
On to `COc1ccc2cc(OCC3(C(=O)O)CN(C(=O)c4ccc(F)cc4)C3)ccc2c1`, for which the compound was classed as inactive in assay [1], in assay [2], in assay [3], in [4] and in assay [5].
Regarding `COc1ccc(C(=O)N2CCN(c3ccc4c(c3)CCC(=O)N4)CC2)cc1OC`, the call in assay [1], in assay [2], in [3], in [4] and in assay [5] was inactive.
Consider `CN(C)C/C=C/C(=O)Nc1cccc(C(=O)Nc2cccc(Nc3ncc(Cl)c(-c4c[nH]c5ccccc45)n3)c2)c1`, for which the AC50 in assay [1] was 0.417 µM (active); in assay [2], 0.332 µM (active); in assay [3], 0.263 µM (active); in [4], 0.468 µM (active). In addition, the IC50 in assay [5] was 0.417 µM (active).
As to `O=C(NC[C@H](O)CN1CCc2ccccc2C1)c1cc(NC2COC2)ncn1`, the AC50 in assay [1] was 23.5 µM (active). Moreover, the compound was called inactive in [2], in [3], in assay [4] and in assay [5].
As for `COc1ccccc1C(=O)Nc1cc2c(cc1N1CCNC[C@H]1C)n(C)c(=O)n2C`, the compound was classed as inactive in [1], in assay [2], in assay [3], in assay [4] and in assay [5].
Consider `CC(=O)N[C@H]1CSSC[C@@H](C(N)=O)NC(=O)[C@H](C(C)C)NC(=O)[C@H](C)NC(=O)[C@H](Cc2cnc[nH]2)NC1=O`, for which the compound was classed as inactive in assay [1], in assay [2], in [3], in assay [4] and in assay [5].
As for `O=C(Nc1cc(Oc2cc(F)c(NC(=O)C3(C(=O)Nc4ccc(F)cc4)CC3)cc2F)ccn1)C1CC1`, the AC50 is 14.8 µM (active) in assay [1], 13.2 µM (active) in assay [2], 9.34 µM (active) in assay [3] and 13.2 µM (active) in [4]. In addition, in assay [5], the IC50 was 18.6 µM (active).
Take `C[C@H](Nc1nc(N[C@H](C)C(F)(F)F)nc(-c2cccc(Cl)n2)n1)C(F)(F)F`: the compound was called inactive in assay [1], in [2], in [3], in [4] and in assay [5].
Consider `COc1cc(F)ccc1-c1ncnc(Nc2cccc(CS(C)(=N)=O)c2)n1` (stereo unspecified), for which the AC50 in assay [1] is 1.48 µM (active); in assay [2] it was 1.48 µM (active); in assay [3] it was 1.66 µM (active); in assay [4], 1.86 µM (active). The IC50 in assay [5] was 1.86 µM (active).
Turning to `CCN1C(=O)N2Cc3cc(OC)cc(OC)c3[C@@H](C)C=C2C12CCN(Cc1cc(C)cc(C)c1)CC2`, the AC50 in assay [1] is 20.9 µM (active); in assay [2] it was 18.6 µM (active); in assay [3] it was 14.8 µM (active); in [4], 18.6 µM (active). The IC50 in assay [5] is 20.9 µM (active).
Take `COC(C)(C)CCn1nc(Nc2c(C)cccc2C)c2cnc(Nc3ccc(OCCN4CCCC4)c(F)c3)nc21`: the AC50 in [1] was 16.6 µM (active); in assay [2], 18.6 µM (active); in assay [3] it was 14.8 µM (active); in assay [4], 16.6 µM (active). For the same compound, the IC50 in assay [5] was 16.6 µM (active).
On to `CN(NC(=O)CC(=O)NN(C)C(=S)c1ccccc1)C(=S)c1ccccc1`, for which the AC50 was 0.0186 µM (active) in assay [1], 0.00934 µM (active) in assay [2], 0.0186 µM (active) in assay [3] and 0.00525 µM (active) in assay [4]. For the same compound, the compound was classed as inactive in [5]. Further, the fold change in [6] (stronger effect = lower value, cell number ratio, induced over uninduced) is 0.813 (inactive); in assay [6] (measured here: relative caspase fold change +Dox/-Dox) it was 1.14. The cell count in assay [6] (measured here: total cells with miR-34 induction, stronger effect = lower value) worked out at 4660; in assay [6] (measured here: total cells without miR-34 induction) it was 5740; in [7], 6990. For the same compound, in assay [7], the SSMD came out at 2.56. Also, in [7], the plate-normalised HSF1 focus index was 1.13 (inactive). For the same compound, the z-score in assay [8] (MELAS cybrid survival, CellTiter-Glo 48 h, stronger effect = higher value) is 2.12 (active); in assay [8] (Rieske KO mouse fibroblast survival, CellTiter-Glo 72 h), -2.56. Moreover, the viability is 121% (inactive) in [9] (at 0.000305 µM, OCI-C5x cells, with rucaparib 10 µM, 100% = cells with rucaparib alone); 108% (inactive) in [9] (at 0.000305 µM, OCI-C5x cells, without rucaparib); 83.3% (active) in assay [9] (at 0.000305 µM, OCI-P5x cells, with rucaparib 20 µM, 100% = cells with rucaparib alone); 88% (active) in assay [9] (at 0.000305 µM, OCI-P5x cells, without rucaparib); 135% (inactive) in [9] (at 0.00122 µM, OCI-C5x cells, with rucaparib 10 µM, 100% = cells with rucaparib alone); 131% (inactive) in assay [9] (at 0.00122 µM, OCI-C5x cells, without rucaparib). In addition, the viability in assay [9] (at 0.00122 µM, OCI-P5x cells, with rucaparib 20 µM, 100% = cells with rucaparib alone) is 80.6% (active); in assay [9] (at 0.00122 µM, OCI-P5x cells, without rucaparib), 75.2% (active); in [9] (at 0.00488 µM, OCI-C5x cells, with rucaparib 10 µM, 100% = cells with rucaparib alone), 143% (inactive); in assay [9] (at 0.00488 µM, OCI-C5x cells, without rucaparib) it was 129% (inactive); in assay [9] (at 0.00488 µM, OCI-P5x cells, with rucaparib 20 µM, 100% = cells with rucaparib alone), 82.9% (active); in assay [9] (at 0.00488 µM, OCI-P5x cells, without rucaparib), 81.1% (active). Also, the viability in [9] (at 0.0195 µM, OCI-C5x cells, with rucaparib 10 µM, 100% = cells with rucaparib alone) was 151% (inactive); in assay [9] (at 0.0195 µM, OCI-C5x cells, without rucaparib), 131% (inactive); in assay [9] (at 0.0195 µM, OCI-P5x cells, with rucaparib 20 µM, 100% = cells with rucaparib alone), 88.5% (active); in [9] (at 0.0195 µM, OCI-P5x cells, without rucaparib), 84.6% (active); in assay [9] (at 0.0781 µM, OCI-C5x cells, with rucaparib 10 µM, 100% = cells with rucaparib alone) it was 140% (inactive); in assay [9] (at 0.0781 µM, OCI-C5x cells, without rucaparib), 122% (inactive). Also, the viability is 98.6% (active) in assay [9] (at 0.0781 µM, OCI-P5x cells, with rucaparib 20 µM, 100% = cells with rucaparib alone); 81% (active) in [9] (at 0.0781 µM, OCI-P5x cells, without rucaparib); 126% (inactive) in [9] (at 0.313 µM, OCI-C5x cells, with rucaparib 10 µM, 100% = cells with rucaparib alone); 133% (inactive) in assay [9] (at 0.313 µM, OCI-C5x cells, without rucaparib); 96% (active) in assay [9] (at 0.313 µM, OCI-P5x cells, with rucaparib 20 µM, 100% = cells with rucaparib alone); 95.1% (active) in [9] (at 0.313 µM, OCI-P5x cells, without rucaparib). In addition, the viability in assay [9] (at 1.25 µM, OCI-C5x cells, with rucaparib 10 µM, 100% = cells with rucaparib alone) is 125% (inactive); in assay [9] (at 1.25 µM, OCI-C5x cells, without rucaparib), 123% (inactive); in [9] (at 1.25 µM, OCI-P5x cells, with rucaparib 20 µM, 100% = cells with rucaparib alone) it was 82.2% (active); in assay [9] (at 1.25 µM, OCI-P5x cells, without rucaparib), 97.2% (active); in [9] (at 5 µM, OCI-C5x cells, with rucaparib 10 µM, 100% = cells with rucaparib alone) it was 128% (inactive); in assay [9] (at 5 µM, OCI-C5x cells, without rucaparib), 121% (inactive). In addition, the viability in assay [9] (at 5 µM, OCI-P5x cells, with rucaparib 20 µM, 100% = cells with rucaparib alone) is 99% (active); in assay [9] (at 5 µM, OCI-P5x cells, without rucaparib) it was 98% (active).

The values above are taken from PubChem BioAssay.
